Many of the other results were omitted from the sample, so hits are more common in it than they were.
CD40 NFkB inh: CD40 pathway inhibition in BL2 cells | BL2 NF-kB luciferase reporter, CD40L-induced, 4 h | inhibition, % at 10 µM | actives 0.94% (n = 83,000) | AID 1053188;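 active means mean inhibition of at least 50% with a set share of replicates also reaching that level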;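 further: 0% = neutral control wells and 100% = IKK inhibitor VII at 50 µM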
An asterisk follows results filed as active; [ ] = another dose, or the depositor's remark.

SMILES	CD40 NFkB inh
CCn1c(CNC(=O)C(C)(C)C)nc2ccccc21	4
C[C@H](CO)N1C[C@H](C)[C@@H](CN(C)Cc2ccc(F)cc2)OCc2ccccc2-c2c(n(C)c3ccccc23)C1=O	29
C=C1CC(Cn2cc(Br)c(=O)[nH]c2=O)(c2ccc(-c3ccccc3)cc2)OC1=O (centres undefined)	64*
CCCCC[C@H](O)/C=C/[C@@H]1[C@@H](C/C=C\CCCC(=O)OC)[C@@H](O)C[C@H]1O	45*
CC(=O)Nc1cc(-c2cccc(C(=O)N(C)C)c2)cn2c(-c3ccccc3)cnc12	1
Cc1ccccc1S(=O)(=O)N1[C@H](C#N)[C@@H](c2ccc(C#CC3CCCCC3)cc2)[C@@H]1CO	0
COc1ccc(C=Cc2ccc3ccccc3n2)c(OC)c1	49*
N#C[C@H]1[C@H](c2ccc(C#Cc3ccc(F)cc3)cc2)[C@H](CO)N1C(=O)C1CCC1	28[25 µM]
CO[C@@H]1CN(C)C(=O)c2ccc(NC(=O)NC3CCCCC3)cc2OC[C@@H](C)N(CC2CC2)C[C@H]1C	6
CC12C=CC(=O)C=C1CCC1C3CCC(O)(C(=O)CO)C3(C)CC(O)C12F (centres undefined)	28
CC(C)NC(=O)N1CC2(C1)[C@H](c1ccccc1)[C@H](CO)N2Cc1cncnc1	-3[25 µM]
Cc1cc(C(=O)NCCCC(=O)O)c(C)o1	25
Fc1ccccc1CN1[C@@H]2CNC[C@H]1C2c1ccc(-c2ccncc2)cc1 (some centres undefined)	-1
Cn1cnc(CCNC(=O)C[C@@H]2CC[C@@H]3[C@H](COC[C@@H](O)CN3C(=O)Nc3ccc(C(F)(F)F)cc3)O2)c1	52*[25 µM]
Cc1cc(NC(=O)c2ccc3c(c2)OCCO3)no1	79*
CN1C(=O)c2cc(NC(=O)C3CCCCC3)ccc2OC[C@H]2O[C@H](CC(=O)NC3CCCC3)CC[C@H]21	8
COc1ccc(CNn2c(-c3cccc(C)c3)nc3ccccc3c2=O)cc1OC	-9
C[C@@H]1CN([C@@H](C)CO)C(=O)c2cc(NS(=O)(=O)c3cccs3)ccc2O[C@@H]1CN(C)C(=O)Nc1ccc2c(c1)OCO2	-12[25 µM]
Cc1ccc(-c2ccc([C@H]3[C@H]4CN(C(=O)NC(C)C)CC(=O)N4[C@H]3CO)cc2)cc1	5[25 µM]
O=C(COC(=O)c1ccco1)Nc1ccc2c(c1)OCCO2	-65
CNC[C@@H]1Oc2ccc(N(C)C)cc2C(=O)N(C)C[C@H]1C	8
O=C(OCC(=O)N1CCCC1=O)c1cc(S(=O)(=O)N2CCOCC2)ccc1F	13
CC(=O)Nc1cccc2c1O[C@@H](CN(C)C)[C@H](C)CN(C)C2=O	11
C[C@H]1CN(C)C(=O)Cc2cc(NS(C)(=O)=O)ccc2O[C@H]1CN(C)S(C)(=O)=O	0
O=C(Cc1ccccc1)N1C[C@H]2[C@@H](c3ccccc31)[C@H](CO)N2C(=O)C1CCCC1	5
SMILES	CD40 NFkB inh
Cc1ccc(-c2cc(C(=O)N(C)CC(=O)Nc3ccccc3Br)c3ccccc3n2)o1	55*
Cc1noc(C)c1C(=O)N(C)C[C@H]1OCc2ccccc2-c2ccccc2C(=O)N([C@@H](C)CO)C[C@H]1C	-13[25 µM]
Cc1noc(C)c1CSCC(=O)N(C)CC(=O)Nc1ccc(Cl)c(Cl)c1	-3
COCCCNc1ccn2nc(-c3ccccc3)cc2n1	60*
COc1ccc(CN2[C@@H]3CN(C(=O)C4CC4)c4ccccc4[C@@H]3[C@@H]2CO)cc1	5[25 µM]
CC(C)NC(=O)N(C)C[C@H]1Oc2c(cccc2N(C)C)C(=O)N(C)C[C@@H]1C	5
O=C(Nc1ccc2c(c1)OCO2)N[C@@H]1CC[C@H](CCNC(=O)C2CCCC2)O[C@H]1CO	-1
COc1cccc(C#Cc2ccc([C@H]3[C@@H](C#N)N(C(=O)C4CCCC4)[C@@H]3CO)cc2)c1	77*
N#C[C@@H]1[C@@H](c2ccccc2-c2ccc(F)cc2)[C@H](CO)N1C(=O)NC1CCCCC1	59*[25 µM]
C[C@@H]1C[C@H]2[C@@H]3C[C@H](F)C4=CC(=O)C=C[C@]4(C)[C@@]3(F)[C@@H](O)C[C@]2(C)[C@@]1(O)C(=O)COC(=O)C(C)(C)C	33
CN(CC(=O)Nc1ccccc1Cl)C(=O)COC(=O)c1cccs1	13
COc1ccc2c3c(n(C)c2c1)[C@H](CO)N(CC1CC1)CC31CCN(C(=O)Nc2ccc(F)cc2F)CC1	7
Cc1ccc(S(=O)(=O)N(C)C[C@@H]2OCCCC[C@@H](C)Oc3ccc(NS(=O)(=O)c4ccccc4)cc3C(=O)N([C@@H](C)CO)C[C@@H]2C)cc1	2
C[C@@H]1CN([C@@H](C)CO)C(=O)Cc2cc(NS(=O)(=O)c3ccc(F)cc3)ccc2O[C@@H]1CN(C)Cc1ccc(C(F)(F)F)cc1	47*
C[C@H]1CN([C@@H](C)CO)C(=O)c2c(c3ccccc3n2C)-c2ccccc2CO[C@@H]1CN(C)S(=O)(=O)c1ccccc1	26
C[C@H](CO)N1C[C@H](C)[C@@H](CN(C)C(=O)Nc2cccc(Cl)c2Cl)OCc2ccccc2-c2c(n(C)c3ccccc23)C1=O	34[25 µM]
COc1cccc(Nc2nc(C(N)COCc3ccccc3)cs2)n1 (centres undefined)	6
Cc1ccc(S(=O)(=O)N(C)C[C@H]2OCc3ccccc3-c3ccccc3C(=O)N([C@H](C)CO)C[C@@H]2C)cc1	14
C[C@@H](NC(=O)C[C@@H]1C[C@@H]2c3cc(NC(=O)NC4CCCC4)ccc3O[C@@H]2[C@@H](CO)O1)c1ccccc1	3
Cc1occc1-c1nc(-c2ccccn2)no1	-48
Cc1ccc(NC(=S)NNC(=S)Nc2ccc(C)cc2)cc1	-42
CNC[C@@H]1Oc2ccc(NC(C)=O)cc2C(=O)N(C)C[C@H]1C	-2
CO[C@H]1CC[C@H]2CCOc3c(C#N)cccc3C(=O)N(C)CC3(CCCCC3)CC(=O)N(C)C[C@H]1O2	-4[25 µM]
CO[C@@H]1CN(C)C(=O)c2cc(NC(=O)C3CCC3)ccc2OC[C@@H](C)N(C(=O)Nc2ccc(C(F)(F)F)cc2)C[C@H]1C	2
C[C@H]1CCCCO[C@H](CN(C)Cc2ccc(C(F)(F)F)cc2)[C@@H](C)CN([C@@H](C)CO)C(=O)c2cc(NC(=O)Nc3cccc4ccccc34)ccc2O1	53*[25 µM]
SMILES	CD40 NFkB inh
CCOc1ccc2c(ccc(/C=C/c3cc(C)c4cccnc4c3O)[n+]2C)c1	79*
CC(C)(O)C#Cc1ccc([C@H]2[C@@H](CO)N3CCCCN(S(C)(=O)=O)C[C@H]23)cc1	-2[25 µM]
C[C@@H]1CN(C)C(=O)c2cccnc2O[C@@H]1CN(C)C	0
C[C@H]1CN([C@@H](C)CO)C(=O)c2c(c3ccccc3n2C)-c2ccccc2CO[C@H]1CN(C)Cc1cccc(C(F)(F)F)c1	10[25 µM]
CCCCn1c(NC(C)=O)c(C#N)c2nc3ccccc3nc21	-1
O=S(=O)(NCCc1nc2ccccc2[nH]1)c1ccccc1	9
CNC[C@@H]1Oc2ccc(NS(C)(=O)=O)cc2CC(=O)N(C)C[C@@H]1C	4
NCC[C@H]1CC[C@H](NC(=O)c2ccccc2F)[C@@H](CO)O1	-10
O=C(c1ccc(-c2ccc([N+](=O)[O-])cc2)o1)N1CCCC(C(F)(F)F)C1 (centres undefined)	61*
O=C(O)c1cc(-c2ccccc2)c(N2CCOCC2)s1	8
C[C@@H]1CN([C@H](C)CO)C(=O)Cc2cc(NC(=O)NC3CCCCC3)ccc2O[C@@H]1CN(C)CC1CCCCC1	0
Cn1cnc([N+](=O)[O-])c1Sc1ccncn1	5
Cn1cnc(CCNC(=O)C[C@H]2CC[C@@H]3[C@H](COC[C@@H](O)CN3C(=O)Nc3ccc(C(F)(F)F)cc3)O2)c1	21[25 µM]
C[C@H](CO)N1C[C@H](C)[C@@H](CN(C)C(=O)Nc2ccccc2C(F)(F)F)OCc2ccccc2-c2c(n(C)c3ccccc23)C1=O	8[25 µM]
C[C@]12CCC(=O)C=C1CC[C@@H]1[C@@H]2[C@@H](O)C[C@@]2(C)[C@H]1CC[C@]2(O)C(=O)COC(=O)CCC(=O)O	24
CC(C)[C@@H]1C(=O)N[C@H](c2ccc3c(c2)OCO3)CC=CC[C@H](C)Oc2ccccc2C(=O)N1C (mixture of isomers)	9
COc1ccc(C[C@H]2CCn3cc(nn3)COCCCNC2=O)cc1	-8[25 µM]
COc1ccc(/C=N/NC(=O)CC(=O)N/N=C/c2ccc(OC)cc2)cc1	3
CCCNC(=O)N1[C@H](C#N)[C@@H](c2ccc(-c3ccc(C(=O)N(C)C)cc3)cc2)[C@@H]1CO	-26[25 µM]

Screens: PubChem BioAssay, Broad Institute
